In PubChem BioAssay (EPA / NIEHS):
Records with an inconclusive call do not appear. Active and inactive are the calls of the source. The calls were made as follows, unless noted: active = hit-call score of the fitted dose curve at least 0.9, where 1 is the maximum; inactive = score below 0.9.

Columns and labels:
[1] = ATG_PXRE_CIS: Attagene CIS-FACTORIAL HepG2 Assay for human Pregnane X Receptor Element (PXRE) (AID 2282957); conditions: HepG2 Attagene CIS-FACTORIAL PXRE reporter, mRNA; actives raise or lower the signal
Summary of the method: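 Multiplexed cis-reporter assay in transiently transfected human HepG2 cells; 24 h chemical exposure. Reporter transcripts quantified by RT-PCR with fluorescent labeling and capillary electrophoresis.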

[2] = ATG_PPRE_CIS: Attagene CIS-FACTORIAL HepG2 Assay for human Peroxisome Proliferator-activated Response Element (PPRE) (AID 2282958); conditions: HepG2 PPRE cis-element reporter, Attagene transcription factor profiling; actives raise or lower the signal
Summary of the method: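 HepG2, transient MRTU transfection (cis promoter elements, endogenous TFs). 24 h dosing. RNA → oligo(dT) RT → PCR → 6-FAM primer extension → HpaI digest → CE. Bidirectional fit vs DMSO.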

[3] = ATG_RORE_CIS: Attagene CIS-FACTORIAL HepG2 Assay for human RAR-related Orphan Receptor Element (RORE) (AID 2282959); conditions: HepG2 Attagene cis-factorial RORE reporter, mRNA; actives raise or lower the signal
Summary of the method: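 Transient MRTU transfection of human HepG2 liver cells (FuGene 6); 24 h compound exposure; TriZol RNA, oligo(dT) RT, PCR, FAM labeling, HpaI cut, CE fragment analysis. DMSO = negative control/baseline.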

[4] = ATG_Sox_CIS: Attagene CIS-FACTORIAL HepG2 Assay for human SRY-box transcription factor (SOX) (AID 2282960); conditions: HepG2 Attagene cis-factorial SOX reporter, mRNA; actives raise or lower the signal
Summary of the method: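 Endogenous factor activity in human liver HepG2 cells carrying transfected cis-regulated reporter units. RNA taken 24 h post-dose, reverse-transcribed, PCR-amplified and sized by capillary electrophoresis. Gain or loss of signal fitted relative to DMSO.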

[5] = molecular target: Transcription factor Sp1 (Homo sapiens) (UniProt P08047); test: ATG_Sp1_CIS: Attagene CIS-FACTORIAL HepG2 Assay for human Specificity Protein 1 (Sp1) (AID 2282961); conditions: HepG2 Sp1 cis-reporter transcription, actives raise or lower the signal
Transcription factor Sp1 (Homo sapiens), sequence (P08047 whole entry, looked up): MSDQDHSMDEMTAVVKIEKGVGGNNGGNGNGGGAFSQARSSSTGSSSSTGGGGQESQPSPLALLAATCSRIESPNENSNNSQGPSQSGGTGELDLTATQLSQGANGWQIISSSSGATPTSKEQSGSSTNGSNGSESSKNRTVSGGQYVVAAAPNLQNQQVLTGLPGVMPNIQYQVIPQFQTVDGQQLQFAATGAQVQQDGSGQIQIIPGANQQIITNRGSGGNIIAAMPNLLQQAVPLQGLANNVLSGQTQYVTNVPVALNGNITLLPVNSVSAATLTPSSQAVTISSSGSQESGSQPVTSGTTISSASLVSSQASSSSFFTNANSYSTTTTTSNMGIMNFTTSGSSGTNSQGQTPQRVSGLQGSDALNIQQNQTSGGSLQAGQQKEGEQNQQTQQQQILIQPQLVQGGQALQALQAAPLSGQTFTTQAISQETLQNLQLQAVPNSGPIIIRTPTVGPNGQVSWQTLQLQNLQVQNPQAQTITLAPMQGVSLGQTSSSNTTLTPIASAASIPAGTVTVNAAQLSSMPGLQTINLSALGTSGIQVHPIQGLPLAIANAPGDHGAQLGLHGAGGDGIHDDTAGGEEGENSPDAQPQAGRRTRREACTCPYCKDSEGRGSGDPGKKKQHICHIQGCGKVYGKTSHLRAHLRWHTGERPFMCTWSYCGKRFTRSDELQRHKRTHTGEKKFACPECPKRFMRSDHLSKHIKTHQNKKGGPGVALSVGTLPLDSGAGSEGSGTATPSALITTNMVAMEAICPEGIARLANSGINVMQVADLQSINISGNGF
Summary of the method: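 Transient MRTU-transfected HepG2, 24 h compound exposure. Total RNA → oligo(dT) RT → PCR of reporter → 6-FAM primer extension → HpaI digest → CE. Endpoint fitted both directions vs DMSO.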

[6] = ATG_SREBP_CIS: Attagene CIS-FACTORIAL HepG2 Assay for human Sterol Regulatory Element Binding (SREBP) (AID 2282962); conditions: HepG2 Attagene cis-factorial SREBP reporter, mRNA; actives raise or lower the signal
Summary of the method: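 Transfected HepG2 (cis-regulated reporter library, endogenous TFs) → compound 24 h → total RNA → oligo(dT) RT → reporter-specific PCR → FAM primer extension, HpaI cut → CE fluorescence. Fit bidirectional vs DMSO.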

[7] = molecular target: Signal transducer and activator of transcription 3 (Homo sapiens) (UniProt P40763); test: ATG_STAT3_CIS: Attagene CIS-FACTORIAL HepG2 Assay for human Signal Transducer and Activator of Transcription 3 (STAT3) (AID 2282963); conditions: HepG2, Attagene cis-factorial STAT3 reporter transcription; actives raise or lower the signal
Signal transducer and activator of transcription 3 (Homo sapiens), sequence (P40763 whole entry, looked up): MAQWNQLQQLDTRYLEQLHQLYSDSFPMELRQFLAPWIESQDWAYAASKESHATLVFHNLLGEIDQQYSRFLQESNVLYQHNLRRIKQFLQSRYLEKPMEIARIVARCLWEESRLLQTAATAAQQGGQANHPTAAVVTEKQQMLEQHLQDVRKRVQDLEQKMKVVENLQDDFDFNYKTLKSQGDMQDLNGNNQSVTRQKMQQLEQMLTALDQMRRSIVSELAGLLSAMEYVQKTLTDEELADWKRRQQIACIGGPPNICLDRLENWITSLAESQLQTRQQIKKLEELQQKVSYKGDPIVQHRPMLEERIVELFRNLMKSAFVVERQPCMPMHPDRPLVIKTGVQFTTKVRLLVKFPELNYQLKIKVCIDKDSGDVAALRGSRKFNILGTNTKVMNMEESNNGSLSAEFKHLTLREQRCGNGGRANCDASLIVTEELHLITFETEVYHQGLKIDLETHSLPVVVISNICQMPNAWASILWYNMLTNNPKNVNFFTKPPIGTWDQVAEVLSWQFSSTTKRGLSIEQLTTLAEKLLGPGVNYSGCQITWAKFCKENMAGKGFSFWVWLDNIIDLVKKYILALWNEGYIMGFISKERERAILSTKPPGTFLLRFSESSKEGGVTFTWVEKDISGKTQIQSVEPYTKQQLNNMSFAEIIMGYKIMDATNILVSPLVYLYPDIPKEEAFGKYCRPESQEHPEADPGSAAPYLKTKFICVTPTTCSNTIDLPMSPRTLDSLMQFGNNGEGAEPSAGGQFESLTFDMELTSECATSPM
Summary of the method: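 HepG2 cells transiently transfected with cis-element-driven multiple reporter transcription units; after 24 h chemical exposure, reporter mRNA measured by RT-PCR, 6-FAM primer-extension labelling, HpaI digestion and capillary electrophoresis. Bidirectional fitting versus DMSO baseline.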

[8] = ATG_TA_CIS: Attagene CIS-FACTORIAL HepG2 Assay for human TA Basal Promoter (AID 2282964); conditions: HepG2 Attagene CIS-factorial TA basal promoter reporter; actives raise or lower the signal
Summary of the method: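 Read-out: fluorescent reporter-transcript fragments resolved by capillary electrophoresis after RT-PCR and HpaI digestion. Source: HepG2 cells carrying transiently transfected multi-reporter cis constructs, treated 24 h. Endpoint fitted bidirectionally relative to DMSO.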

[9] = ATG_TCF_b_cat_CIS: Attagene CIS-FACTORIAL HepG2 Assay for human T-Cell-Factor with beta-catenin (TCF/b-cat) (AID 2282965); conditions: HepG2 TCF/beta-catenin cis-reporter transcription, actives raise or lower the signal
Summary of the method: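 In this cis-format system, transfected HepG2 cells report endogenous transcription factor activity. Readout after 24 h exposure is reporter transcript abundance from RT-PCR and capillary electrophoresis, analysed for gain or loss of signal versus DMSO.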

[10] = ATG_TAL_CIS: Attagene CIS-FACTORIAL HepG2 Assay for human TAL Basal Promoter (AID 2282966); conditions: HepG2 Attagene cis-factorial TAL promoter reporter; actives raise or lower the signal;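 also: background control endpoint measuring basal TAL promoter reporter mRNA not a specific factor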
Summary of the method: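 Steps: transfect HepG2 with multiple reporter transcription units; dose 24 h; isolate RNA, reverse-transcribe, PCR-amplify, label with 6-FAM, digest with HpaI; resolve by capillary electrophoresis. Bidirectional fitting against DMSO baseline.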

[11] = ATG_TGFb_CIS: Attagene CIS-FACTORIAL HepG2 Assay for human Transforming Growth Factor (TGF) (AID 2282967); conditions: HepG2 Attagene CIS TGFb reporter, mRNA transcription; actives raise or lower the signal
Summary of the method: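 Transient MRTU transfection of HepG2 (FuGene 6). Dose 24 h. TriZol RNA, oligo(dT) RT, PCR, 6-FAM primer extension, HpaI cut, CE. Bidirectional fit, DMSO = baseline.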

[12] = ATG_VDRE_CIS: Attagene CIS-FACTORIAL HepG2 Assay for human Vitamin D Receptor Element (VDRE) (AID 2282968); conditions: HepG2 VDRE cis-reporter transcription, actives raise or lower the signal
Summary of the method: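 HepG2 cells transiently transfected with cis-element reporter units, dosed 24 h; reporter mRNA measured by RT-PCR, 6-FAM labeling, HpaI digestion and capillary electrophoresis. Activity fitted bidirectionally against DMSO baseline.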

[13] = molecular target: Estrogen receptor (Homo sapiens) (UniProt P03372); test: ATG_ERa_TRANS: Attagene TRANS-FACTORIAL HepG2 Assay for human Estrogen Receptor alpha (ERa) (AID 2282970; active = hit-call score of the fitted dose curve at least 0.9, where 1 is the maximum); conditions: HepG2 Attagene TRANS ERa GAL4 reporter, mRNA
Estrogen receptor (Homo sapiens), sequence (P03372 whole entry, looked up, the tested form may be a part): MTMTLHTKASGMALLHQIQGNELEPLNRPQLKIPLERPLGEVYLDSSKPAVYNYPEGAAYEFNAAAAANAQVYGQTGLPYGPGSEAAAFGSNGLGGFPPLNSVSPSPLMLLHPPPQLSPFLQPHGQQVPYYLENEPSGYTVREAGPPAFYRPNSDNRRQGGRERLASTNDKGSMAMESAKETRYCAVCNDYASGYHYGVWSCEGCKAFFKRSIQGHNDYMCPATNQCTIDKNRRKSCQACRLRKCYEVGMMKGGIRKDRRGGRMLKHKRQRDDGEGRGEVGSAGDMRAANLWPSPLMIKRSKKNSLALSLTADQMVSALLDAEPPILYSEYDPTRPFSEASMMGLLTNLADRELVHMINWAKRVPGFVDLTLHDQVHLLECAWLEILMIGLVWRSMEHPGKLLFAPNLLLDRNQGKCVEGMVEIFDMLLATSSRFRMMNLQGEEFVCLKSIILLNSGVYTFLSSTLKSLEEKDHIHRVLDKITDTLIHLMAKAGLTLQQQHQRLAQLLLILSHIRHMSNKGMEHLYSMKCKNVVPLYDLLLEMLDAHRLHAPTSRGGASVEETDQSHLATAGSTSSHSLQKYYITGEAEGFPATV
Summary of the method: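 Multiplexed cell-based reporter format in HepG2: chimeric ERa-Gal4 protein drives GAL4-UAS reporter transcription. Fluorescent reporter mRNA quantified by capillary electrophoresis 24 hours after dosing; endpoint fitted as signal gain against DMSO.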

[14] = molecular target: Steroid hormone receptor ERR1 (Homo sapiens) (UniProt P11474); test: ATG_ERRa_TRANS: Attagene TRANS-FACTORIAL HepG2 Assay for human Estrogen-Related Receptor alpha (ERRa) (AID 2282971; active = hit-call score of the fitted dose curve at least 0.9, where 1 is the maximum); conditions: HepG2 Attagene TRANS reporter, ERRa transactivation
Steroid hormone receptor ERR1 (Homo sapiens), sequence (P11474 whole entry, looked up, the tested form may be a part): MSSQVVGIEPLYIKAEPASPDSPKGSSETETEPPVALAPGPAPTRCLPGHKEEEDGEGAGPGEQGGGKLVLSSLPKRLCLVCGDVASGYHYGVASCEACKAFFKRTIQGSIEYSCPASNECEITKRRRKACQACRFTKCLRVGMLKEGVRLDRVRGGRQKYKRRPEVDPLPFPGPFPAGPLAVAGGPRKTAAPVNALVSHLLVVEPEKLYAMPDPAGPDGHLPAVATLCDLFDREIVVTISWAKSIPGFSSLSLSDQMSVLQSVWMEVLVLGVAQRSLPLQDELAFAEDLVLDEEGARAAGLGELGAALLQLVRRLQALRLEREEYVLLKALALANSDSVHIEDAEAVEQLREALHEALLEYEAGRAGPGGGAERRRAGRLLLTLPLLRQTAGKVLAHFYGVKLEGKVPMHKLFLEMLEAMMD
Summary of the method: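 Signal gain relative to DMSO for an ERRa-Gal4 chimeric receptor, read as reporter mRNA by RT-PCR/capillary electrophoresis. Human HepG2 liver cells, transient multiplex reporter transfection, 24 h chemical exposure.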

[15] = molecular target: X-box-binding protein 1 (Homo sapiens) (UniProt P17861); test: ATG_Xbp1_CIS: Attagene CIS-FACTORIAL HepG2 Assay for human X-box Binding Protein 1 (XBP1) (AID 2282972); conditions: HepG2 XBP1 cis-element reporter, Attagene multiplex; actives raise or lower the signal
X-box-binding protein 1 (Homo sapiens), sequence (P17861 whole entry, looked up): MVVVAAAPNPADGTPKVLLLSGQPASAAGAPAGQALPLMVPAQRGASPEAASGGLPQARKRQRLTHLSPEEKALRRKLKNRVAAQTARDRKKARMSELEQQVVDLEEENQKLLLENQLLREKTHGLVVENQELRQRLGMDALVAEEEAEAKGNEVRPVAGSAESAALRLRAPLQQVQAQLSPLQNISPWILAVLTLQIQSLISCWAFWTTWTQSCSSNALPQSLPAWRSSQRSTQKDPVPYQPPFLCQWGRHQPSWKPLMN
Summary of the method: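 HepG2, transient MRTU transfection (cis-promoter driven), 24 h compound exposure. Total RNA → oligo(dT) RT → PCR → 6-FAM labeling → HpaI cut → CE. Bidirectional fit vs DMSO.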

[16] = molecular target: Nuclear receptor subfamily 1 group I member 3 (Homo sapiens) (UniProt Q14994); test: ATG_CAR_TRANS: Attagene TRANS-FACTORIAL HepG2 Assay for human Constitutive Androstane Receptor (CAR) (AID 2282969; active = hit-call score of the fitted dose curve at least 0.9, where 1 is the maximum;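 also: activators raise reporter mRNA above DMSO so AC50 marks induction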); conditions: HepG2 Attagene TRANS-FACTORIAL CAR reporter
Nuclear receptor subfamily 1 group I member 3 (Homo sapiens), sequence (Q14994 whole entry, looked up, the tested form may be a part): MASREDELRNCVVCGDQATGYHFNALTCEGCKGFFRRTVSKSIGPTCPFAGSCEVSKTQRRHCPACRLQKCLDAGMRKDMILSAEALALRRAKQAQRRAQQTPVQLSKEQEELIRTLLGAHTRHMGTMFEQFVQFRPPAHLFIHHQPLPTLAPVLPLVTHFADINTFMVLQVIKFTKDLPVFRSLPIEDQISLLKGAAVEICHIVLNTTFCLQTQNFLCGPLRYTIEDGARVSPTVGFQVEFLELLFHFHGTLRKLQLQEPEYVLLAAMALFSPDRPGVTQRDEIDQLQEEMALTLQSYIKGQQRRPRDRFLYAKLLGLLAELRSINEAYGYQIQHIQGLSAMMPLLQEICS
Summary of the method: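 HepG2 cells transiently transfected with multiplexed GAL4-UAS reporter units expressing chimeric NR-Gal4 proteins; compound exposure 24 h. Reporter mRNA measured by RT-PCR, 6-FAM labelling, HpaI digestion and capillary electrophoresis; gain-of-signal fitted against DMSO baseline.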

[17] = ATG_M_19_TRANS: Attagene TRANS-FACTORIAL HepG2 Assay for M19 Transcription Factor (Internal Marker) (AID 2282974; active = hit-call score of the fitted dose curve at least 0.9, where 1 is the maximum); conditions: HepG2 Attagene TRANS-FACTORIAL M19 internal marker reporter
Summary of the method: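 Fluorescence of 6-FAM-labelled reporter cDNA fragments, separated by capillary electrophoresis, served as the readout. These derived from HepG2 cells carrying transfected GAL4-UAS reporter units after 24 h dosing, with DMSO as negative control.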

[18] = ATG_GAL4_TRANS: Attagene TRANS-FACTORIAL HepG2 Assay for GAL4 (Internal Marker) (AID 2282976; active = hit-call score of the fitted dose curve at least 0.9, where 1 is the maximum); conditions: HepG2 Attagene TRANS GAL4 internal marker reporter
Summary of the method: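 Liver HepG2 line bearing multiplexed GAL4-UAS reporter constructs; 24 h chemical treatment. Transcripts were quantified as fluorescent fragments on capillary electrophoresis after RT-PCR and HpaI cut, with activity fitted upward from DMSO.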

[19] = molecular target: Glucocorticoid receptor (Homo sapiens) (UniProt P04150); test: ATG_GR_TRANS: Attagene TRANS-FACTORIAL HepG2 Assay for human Glucocorticoid Receptor (GR) (AID 2282978; active = hit-call score of the fitted dose curve at least 0.9, where 1 is the maximum;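 also: activators score as hits since higher reporter transcript over DMSO is fitted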); conditions: HepG2 Attagene TRANS GR reporter, mRNA transcription
Glucocorticoid receptor (Homo sapiens), sequence (P04150 whole entry, looked up, the tested form may be a part): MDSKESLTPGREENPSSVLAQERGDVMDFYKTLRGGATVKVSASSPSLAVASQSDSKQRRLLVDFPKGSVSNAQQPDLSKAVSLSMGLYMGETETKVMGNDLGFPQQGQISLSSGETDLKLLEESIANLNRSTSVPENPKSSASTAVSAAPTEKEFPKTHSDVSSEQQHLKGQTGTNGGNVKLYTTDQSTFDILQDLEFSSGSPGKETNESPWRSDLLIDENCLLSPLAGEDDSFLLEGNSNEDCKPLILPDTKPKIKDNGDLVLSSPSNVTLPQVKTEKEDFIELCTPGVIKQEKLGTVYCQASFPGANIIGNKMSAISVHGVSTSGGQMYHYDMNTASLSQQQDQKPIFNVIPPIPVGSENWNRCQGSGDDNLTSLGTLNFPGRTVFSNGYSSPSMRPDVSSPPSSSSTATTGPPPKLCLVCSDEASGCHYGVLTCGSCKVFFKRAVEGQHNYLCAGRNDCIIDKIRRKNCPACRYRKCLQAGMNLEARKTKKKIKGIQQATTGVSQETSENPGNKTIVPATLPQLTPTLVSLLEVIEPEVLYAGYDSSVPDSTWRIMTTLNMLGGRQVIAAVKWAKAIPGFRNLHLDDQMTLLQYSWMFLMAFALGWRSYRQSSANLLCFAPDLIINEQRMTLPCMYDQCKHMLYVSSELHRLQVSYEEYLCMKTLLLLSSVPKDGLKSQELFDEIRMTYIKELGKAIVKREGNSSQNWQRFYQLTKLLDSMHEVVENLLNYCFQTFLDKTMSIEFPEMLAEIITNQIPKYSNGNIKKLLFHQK
Summary of the method: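 Fluorescent capillary-electrophoresis quantitation of reporter mRNA is the readout, taken 24 h after dosing human HepG2 cells carrying transiently transfected GAL4-UAS reporter units activated by chimeric NR-GAL4 fusions; activity scored as induction over DMSO.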

[20] = molecular target: Estrogen-related receptor gamma (Homo sapiens) (UniProt P62508); test: ATG_ERRg_TRANS: Attagene TRANS-FACTORIAL HepG2 Assay for human Estrogen-Related Receptor gamma (ERRg) (AID 2282977; active = hit-call score of the fitted dose curve at least 0.9, where 1 is the maximum;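 also: hits increase reporter signal over DMSO so potencies reflect activators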); conditions: HepG2 Attagene TRANS reporter, ERRg transactivation
Estrogen-related receptor gamma (Homo sapiens), sequence (P62508 whole entry, looked up, the tested form may be a part): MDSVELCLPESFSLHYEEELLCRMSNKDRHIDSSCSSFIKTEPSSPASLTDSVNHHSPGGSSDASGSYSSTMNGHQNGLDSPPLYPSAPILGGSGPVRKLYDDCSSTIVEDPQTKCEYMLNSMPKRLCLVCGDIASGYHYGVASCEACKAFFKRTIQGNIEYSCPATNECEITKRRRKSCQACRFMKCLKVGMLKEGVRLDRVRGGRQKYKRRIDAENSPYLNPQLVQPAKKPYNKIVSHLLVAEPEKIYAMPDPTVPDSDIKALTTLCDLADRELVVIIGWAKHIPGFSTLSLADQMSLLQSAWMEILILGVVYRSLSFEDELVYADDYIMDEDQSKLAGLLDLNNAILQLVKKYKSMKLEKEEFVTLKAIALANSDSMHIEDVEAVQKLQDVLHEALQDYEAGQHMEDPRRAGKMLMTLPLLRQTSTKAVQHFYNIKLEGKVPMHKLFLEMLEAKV
Summary of the method: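 HepG2 cells transiently transfected with multiplexed GAL4-UAS reporter units and chimeric NR-Gal4 constructs were exposed to test chemicals for 24 h. Reporter mRNA was measured by RT-PCR, 6-FAM primer extension, HpaI digestion and capillary electrophoresis; gain-of-signal versus DMSO.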

OCCCBr
outcome [1]: inactive
outcome [2]: inactive
outcome [3]: inactive
outcome [4]: inactive
outcome [5]: inactive
outcome [6]: inactive
outcome [7]: inactive
outcome [8]: inactive
outcome [9]: inactive
outcome [10]: inactive
outcome [11]: inactive
outcome [12]: inactive
outcome [13]: inactive
outcome [14]: inactive
outcome [15]: inactive

CCCCOC(=O)c1ccccc1C(=O)OCc1ccccc1
AC50 [1]: 27.1 µM (active)
outcome [2]: inactive
outcome [3]: inactive
outcome [4]: inactive
outcome [5]: inactive
outcome [6]: inactive
outcome [7]: inactive
outcome [8]: inactive
outcome [9]: inactive
outcome [10]: inactive
outcome [11]: inactive
outcome [16]: inactive
outcome [15]: inactive
outcome [17]: inactive
outcome [18]: inactive
outcome [19]: inactive

c1ccc(C2CO2)cc1 (centres undefined)
AC50 [1]: 34.8 µM (active)
outcome [2]: inactive
outcome [3]: inactive
outcome [4]: inactive
outcome [5]: inactive
outcome [6]: inactive
outcome [7]: inactive
outcome [8]: inactive
outcome [9]: inactive
outcome [10]: inactive
outcome [11]: inactive
outcome [12]: inactive
outcome [15]: inactive
outcome [17]: inactive
outcome [19]: inactive

ClCCOCCCl
outcome [1]: inactive
outcome [2]: inactive
outcome [3]: inactive
outcome [4]: inactive
outcome [5]: inactive
outcome [6]: inactive
outcome [7]: inactive
outcome [8]: inactive
outcome [9]: inactive
outcome [10]: inactive
outcome [11]: inactive
outcome [15]: inactive
outcome [17]: inactive

CO[C@@H]1[C@H](OC(=O)NC(=O)CCl)CC[C@]2(CO2)[C@H]1[C@@]1(C)O[C@@H]1CC=C(C)C
AC50 [1]: 0.293 µM (active)
outcome [2]: inactive
outcome [3]: inactive
outcome [4]: inactive
outcome [5]: inactive
outcome [6]: inactive
outcome [7]: inactive
outcome [8]: inactive
AC50 [9]: 39.5 µM (active)
outcome [10]: inactive
outcome [11]: inactive
outcome [12]: inactive
AC50 [15]: 30.9 µM (active)
outcome [20]: inactive
outcome [19]: inactive

O=C(Nc1ccccc1)c1ccccc1I
AC50 [1]: 6.15 µM (active)
outcome [2]: inactive
outcome [3]: inactive
outcome [4]: inactive
outcome [5]: inactive
AC50 [6]: 42.1 µM (active)
outcome [7]: inactive
outcome [8]: inactive
outcome [9]: inactive
outcome [10]: inactive
outcome [11]: inactive
outcome [13]: inactive
outcome [15]: inactive
outcome [17]: inactive
outcome [19]: inactive

Brc1ccc(Oc2ccccc2)cc1
outcome [1]: inactive
outcome [2]: inactive
outcome [3]: inactive
outcome [4]: inactive
AC50 [5]: 100 µM (active)
AC50 [6]: 149 µM (active)
outcome [7]: inactive
outcome [8]: inactive
outcome [9]: inactive
outcome [10]: inactive
outcome [11]: inactive
outcome [12]: inactive
outcome [13]: inactive
outcome [15]: inactive
outcome [19]: inactive

c1ccc2c(c1)-c1cccc3cccc-2c13
AC50 [1]: 26 µM (active)
outcome [2]: inactive
outcome [3]: inactive
outcome [4]: inactive
outcome [5]: inactive
outcome [6]: inactive
outcome [7]: inactive
outcome [8]: inactive
outcome [9]: inactive
outcome [10]: inactive
outcome [11]: inactive
outcome [12]: inactive
outcome [16]: inactive
outcome [15]: inactive
outcome [18]: inactive
